Consider 2 compounds from the supplement of paper PMC9942566.

± gives the standard deviation of the averaged measurements.

The first assay relates to Serratia marcescens K904 PosmB-luxCDABE reporter (pMQ747). Briefly: PosmB-lux reporter fold induction (RLU/OD600 relative to no-compound control), highest over Biolog concentrations; higher = stronger reporter activation. To be noted: Biolog plate: PM14; well positions: D5-8; ΔrcsB mutant CMS5177; 4 h. How it is done:
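Serratia marcescens K904 (wild type) or its isogenic ΔrcsB mutant, carrying the Rcs-dependent PosmB-luxCDABE reporter plasmid pMQ747, was grown in LB at OD600 0.1 in Biolog Phenotype MicroArray plates PM11-20 for 4 h at 30-32°C. Each compound is present at 3-4 proprietary concentrations (not stated); per the Fig. S1 legend the value given is the highest fold over those wells. Three independent trials.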
Consider `O=C(O)CI` [Iodoacetate], for which the “PosmB-lux reporter fold induction” value worked out at 0.974 ± 0.21.

Still in this assay, the particulars now being: Biolog plate: PM18; well positions: G5-8; ΔrcsB mutant CMS5177; 4 h.
As for `Nc1n[nH]c(N)n1` [3,5-diamino-1,2,4-triazole (Guanazole)], the “PosmB-lux reporter fold induction” value was determined as 12 ± 5.6.
